Our source for the composite z-score and z-score values is PubChem BioAssay.

Activity calls are given as the source filed them.

In test [1] the test system is Plasmodium falciparum Sir2 (PF13_0152, Sir2A). Put plainly: pfSir2 binders on small-molecule microarrays, primary screen, biochemical, small-molecule microarray, 635 nm fluorescence (AID 1098).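 Note: score merges spot fluorescence intensity with its signal-to-noise ratio.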 The settings on record: small-molecule microarray binding, fluorescence 635 nm; higher = more signal.
A short description of test [2]: small-molecule microarray binders of probe aDKK1, primary screen, biochemical, biotinylated probe, 635/667 nm fluorescence (AID 1099).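 Note: score merges 667nm spot fluorescence with signal to noise across triplicate slides.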 The conditions noted are these: higher = more signal.
A short description of test [3]: small-molecule microarray binders of probe aCHRDL2, primary screen, biochemical, biotinylated probe, 635/667 nm fluorescence (AID 1100). The settings on record: higher = more signal.
Test [4] is described as follows: splicing luciferase reporter signal modulators, primary screen, spliceosome inhibition project, cell-based, HEK293, splice +/- reporter (AID 1101).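 Note: HEK293 cells carrying a splicing-competent luciferase reporter gene; test concentration not given here.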 The settings on record: luminescence, 24 h, higher = more signal, called active from +8 up or from −8 down. (In general: In a reporter assay the amount or activity of a reporter protein is the signal.)
In test [5] the target is Fibroblast growth factor 10 (Homo sapiens) (UniProt O15520). Put plainly: FGF10 binders on small-molecule microarrays, primary screen, biochemical, small-molecule microarray, 635 nm fluorescence (AID 1102). The conditions noted are these: FGF10 binding, fluorescence 635 nm, higher = more signal.
Sequence of Fibroblast growth factor 10 (Homo sapiens) (O15520 whole entry, looked up): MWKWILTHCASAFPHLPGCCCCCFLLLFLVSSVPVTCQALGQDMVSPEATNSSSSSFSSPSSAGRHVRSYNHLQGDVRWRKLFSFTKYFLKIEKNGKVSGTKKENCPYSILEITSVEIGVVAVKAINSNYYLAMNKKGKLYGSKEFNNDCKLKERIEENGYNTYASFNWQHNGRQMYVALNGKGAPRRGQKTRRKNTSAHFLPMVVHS
Test [6] concerns glycogen synthase kinase-3 (GSK3A per assay name; protocol says GSK3B). The test can be described thus: GSK3 binders on small-molecule microarrays, primary screen, biochemical, small-molecule microarray, 635 nm fluorescence, GSK3A (AID 1103). Note: the record names both GSK3A and GSK3B. The settings on record: small-molecule microarray binding, fluorescence 635 nm; higher = more signal.
For test [7], the target named is Epidermal growth factor receptor (Homo sapiens) (UniProt P00533). The test can be described thus: EGFR binders on small-molecule microarrays, primary screen, biochemical, small-molecule microarray, 635 nm fluorescence (AID 1104).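 Note: score merges 667 nm emission intensity with spot signal to noise over triplicate slides.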 The conditions noted are these: EGFR binding, higher = more signal.
Sequence of Epidermal growth factor receptor (Homo sapiens) (P00533 whole entry, looked up): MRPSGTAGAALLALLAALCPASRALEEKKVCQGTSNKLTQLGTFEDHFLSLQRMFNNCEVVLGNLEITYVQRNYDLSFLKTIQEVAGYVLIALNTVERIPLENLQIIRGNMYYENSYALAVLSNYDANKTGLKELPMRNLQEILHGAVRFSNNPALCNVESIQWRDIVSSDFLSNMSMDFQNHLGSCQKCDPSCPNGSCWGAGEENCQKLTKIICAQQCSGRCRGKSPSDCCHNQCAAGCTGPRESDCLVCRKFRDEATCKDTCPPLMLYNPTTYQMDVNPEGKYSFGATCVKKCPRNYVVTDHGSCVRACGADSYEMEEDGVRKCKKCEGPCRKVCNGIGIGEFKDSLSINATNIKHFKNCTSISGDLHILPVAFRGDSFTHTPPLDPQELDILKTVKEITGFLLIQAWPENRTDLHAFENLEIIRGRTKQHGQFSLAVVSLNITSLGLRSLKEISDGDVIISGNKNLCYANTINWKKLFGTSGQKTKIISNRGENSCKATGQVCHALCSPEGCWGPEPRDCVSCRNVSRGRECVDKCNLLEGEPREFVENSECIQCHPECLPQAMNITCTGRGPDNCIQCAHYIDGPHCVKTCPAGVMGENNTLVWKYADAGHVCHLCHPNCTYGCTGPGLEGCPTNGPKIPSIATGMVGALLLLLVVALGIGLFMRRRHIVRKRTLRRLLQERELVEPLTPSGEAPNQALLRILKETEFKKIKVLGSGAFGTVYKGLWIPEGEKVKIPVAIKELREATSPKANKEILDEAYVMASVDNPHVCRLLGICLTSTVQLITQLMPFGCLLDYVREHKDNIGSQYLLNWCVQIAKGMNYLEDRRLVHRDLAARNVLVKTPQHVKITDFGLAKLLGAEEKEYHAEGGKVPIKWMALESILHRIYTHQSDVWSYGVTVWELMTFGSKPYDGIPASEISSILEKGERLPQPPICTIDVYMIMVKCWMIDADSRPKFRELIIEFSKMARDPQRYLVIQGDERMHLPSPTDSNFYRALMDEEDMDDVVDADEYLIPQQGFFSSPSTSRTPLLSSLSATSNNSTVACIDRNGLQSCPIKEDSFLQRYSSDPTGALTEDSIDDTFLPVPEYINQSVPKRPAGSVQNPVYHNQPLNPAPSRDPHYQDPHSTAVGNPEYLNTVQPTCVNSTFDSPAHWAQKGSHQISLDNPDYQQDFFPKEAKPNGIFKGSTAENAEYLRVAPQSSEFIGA
The target of test [8] is Follistatin-related protein 3 (Homo sapiens) (UniProt O95633). The test can be described thus: FSTL3 binders on small-molecule microarrays, primary screen, biochemical, small-molecule microarray, 635 nm fluorescence (AID 1105).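 Note: score merges emission near 667 nm and signal to noise per printed spot across three slides.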 The settings on record: FSTL3 binding, higher = more signal.
Sequence of Follistatin-related protein 3 (Homo sapiens) (O95633 whole entry, looked up): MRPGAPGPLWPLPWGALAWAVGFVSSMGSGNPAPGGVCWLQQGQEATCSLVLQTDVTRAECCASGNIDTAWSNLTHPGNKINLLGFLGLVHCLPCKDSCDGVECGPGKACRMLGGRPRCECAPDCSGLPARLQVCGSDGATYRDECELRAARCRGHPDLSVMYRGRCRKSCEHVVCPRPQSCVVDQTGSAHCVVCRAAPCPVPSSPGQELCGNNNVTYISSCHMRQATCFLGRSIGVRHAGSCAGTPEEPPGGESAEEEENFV
Test [9] has as its target Dickkopf-related protein 1 (Homo sapiens) (UniProt O94907). The test can be described thus: DKK1 binders on small-molecule microarrays, primary screen, biochemical, small-molecule microarray, 635 nm fluorescence scan (AID 1106).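 Note: score merges emission near 667 nm with signal to noise over three replicate slides.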 The settings on record: DKK1 binding, higher = more signal.
Test [10] concerns Inhibin beta A chain (activin A). The test can be described thus: INHBA (activin A) binders on microarrays, primary screen, biochemical, small-molecule microarray, 635 nm fluorescence scan (AID 1107).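 Note: mouse activin A protein probed at 4.33 µg/mL on printed slides; score merges bound-protein fluorescence near 667 nm with spot signal-to-noise.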 The conditions noted are these: small-molecule microarray binding, higher = more signal.
Test [11] deals with Human papillomavirus type 1a protein E7 (residues 44-93). The test can be described thus: HPV1a E7 fragment binders on microarrays, primary screen, biochemical, small-molecule microarray, residues 44-93, 635 nm fluorescence (AID 1108).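 Note: E7 fragment applied at 1 µg/mL in TBST for 1 h at 4 C; score combines spot fluorescence with its signal to noise ratio.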 The conditions noted are these: small-molecule microarray binding, fluorescence 635 nm; higher = more signal.
Test [12] is described as follows: modulators of HCV replicon luciferase signal, primary screen, HCV replication inhibitor project, Huh7 cells, luciferase reporter (AID 1109).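 Note: huh7 hepatoma cells harbouring a luciferase neomycin HCV replicon reporter; luciferase luminescence as measure of HCV replicon replication; test concentration not given here.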 The conditions noted are these: 48 h, higher = more signal. In general terms: Replicon systems follow genome replication, usually without infectious particles.
Test [13] addresses Left-right determination factor 2 (Homo sapiens) (UniProt O00292). The test can be described thus: LEFTY2 binders on small-molecule microarrays, primary screen, biochemical, small-molecule microarray, 635 nm fluorescence scan (AID 1110). The settings on record: LEFTY2 binding, higher = more signal.
Test [14] has as its target Calmodulin-1 (Homo sapiens) (UniProt P0DP23). The test can be described thus: CALM1 binders on microarrays, EGTA buffer, profiling panel, biochemical, small-molecule microarray, Cy5-labelled CALM1 (AID 1111).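 Note: labelled calmodulin applied in Tris saline Tween buffer holding calcium plus EGTA and DTT.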 The settings on record: Cy5-CALM1 binding fluorescence, higher = more signal.
Test [15] shares this target. Put plainly: calcium-bound CALM1 binders on microarrays, profiling panel, artefact control for SMM control-protein annotation, biochemical, small-molecule microarray, Cy5-labelled CALM1, plus calcium (AID 1112).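 Note: score merges spot fluorescence with signal to noise from triplicate slides.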 The settings on record: Cy5-CALM1 binding fluorescence, higher = more signal.
Test [16] can be described thus: small-molecule microarray binders of probe aWnt5a, primary screen, biochemical, biotinylated probe, 635/667 nm fluorescence (AID 1113).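 Note: score merges 667 nm fluorescence intensity with signal-to-noise per printed feature.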 The settings on record: higher = more signal.
Test [17] in a line: small-molecule microarray binders of probe aShh, primary screen, biochemical, biotinylated probe, 635/667 nm fluorescence (AID 1114).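 Note: probe is biotin-labelled aShh protein from a stem cell growth factor screen; measures binding of labelled protein to compounds printed on the slide; score merges feature fluorescence at 667 nm with signal-to-noise.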 The settings on record: higher = more signal.
Test [18] can be described thus: small-molecule microarray binders of probe aNog, primary screen, biochemical, biotinylated probe, 635/667 nm fluorescence (AID 1115).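 Note: probe is biotinylated aNog protein used at 0.15 µg/mL for 1 h at 4 C; z-score combines 667 nm fluorescence of each spot with its signal to noise.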 The settings on record: higher = more signal.
The target in test [19] is Torsin-1A-interacting protein 1 (Homo sapiens) (UniProt Q5JTV8). Put plainly: LAP1 binders from COS7 cell lysate, primary screen, small-molecule microarray, 635/667 nm fluorescence (AID 1116). The settings on record: COS7-hLAP1 lysate binding, 635 nm fluorescence, higher = more signal.
Sequence of Torsin-1A-interacting protein 1 (Homo sapiens) (Q5JTV8 whole entry, looked up): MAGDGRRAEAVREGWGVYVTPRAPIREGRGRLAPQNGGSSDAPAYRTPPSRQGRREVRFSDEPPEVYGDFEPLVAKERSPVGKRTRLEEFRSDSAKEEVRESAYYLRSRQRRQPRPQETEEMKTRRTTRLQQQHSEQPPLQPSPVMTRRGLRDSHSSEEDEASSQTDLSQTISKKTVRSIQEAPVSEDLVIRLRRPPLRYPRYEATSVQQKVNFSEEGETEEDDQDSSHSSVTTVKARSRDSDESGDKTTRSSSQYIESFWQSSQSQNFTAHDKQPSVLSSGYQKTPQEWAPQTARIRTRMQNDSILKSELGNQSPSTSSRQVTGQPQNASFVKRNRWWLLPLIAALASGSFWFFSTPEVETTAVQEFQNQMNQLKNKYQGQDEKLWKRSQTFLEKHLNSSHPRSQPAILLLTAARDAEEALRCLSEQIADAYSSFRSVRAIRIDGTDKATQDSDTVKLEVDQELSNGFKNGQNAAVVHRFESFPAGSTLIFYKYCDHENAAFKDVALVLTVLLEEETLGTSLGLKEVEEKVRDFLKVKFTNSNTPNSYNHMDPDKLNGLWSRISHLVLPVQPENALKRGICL
For test [20], the target named is Alpha-bungarotoxin (Bungarus multicinctus) (UniProt P60615). The test can be described thus: alpha-bungarotoxin binders on microarray, profiling panel, artefact control for SMM control protein annotation, biochemical, small-molecule microarray, Alexa647 label, 635/667 nm fluorescence (AID 1117). The settings on record: alpha-BTX-A647 binding fluorescence, higher = more signal.
Sequence of Alpha-bungarotoxin (Bungarus multicinctus) (P60615 whole entry, looked up): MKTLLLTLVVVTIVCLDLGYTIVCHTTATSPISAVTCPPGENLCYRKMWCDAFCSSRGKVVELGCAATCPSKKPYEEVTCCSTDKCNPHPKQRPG

Sequence of Left-right determination factor 2 (Homo sapiens) (O00292 whole entry, looked up): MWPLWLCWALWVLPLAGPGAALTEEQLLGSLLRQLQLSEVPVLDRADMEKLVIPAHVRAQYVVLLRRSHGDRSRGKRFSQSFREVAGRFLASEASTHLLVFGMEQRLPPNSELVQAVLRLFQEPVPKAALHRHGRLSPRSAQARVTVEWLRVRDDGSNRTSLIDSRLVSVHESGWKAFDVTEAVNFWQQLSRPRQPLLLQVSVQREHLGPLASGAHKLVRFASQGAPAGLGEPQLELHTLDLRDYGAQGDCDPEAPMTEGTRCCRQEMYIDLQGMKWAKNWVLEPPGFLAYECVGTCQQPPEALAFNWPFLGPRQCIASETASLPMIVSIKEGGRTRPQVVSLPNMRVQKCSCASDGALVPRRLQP
Sequence of Dickkopf-related protein 1 (Homo sapiens) (O94907 whole entry, looked up): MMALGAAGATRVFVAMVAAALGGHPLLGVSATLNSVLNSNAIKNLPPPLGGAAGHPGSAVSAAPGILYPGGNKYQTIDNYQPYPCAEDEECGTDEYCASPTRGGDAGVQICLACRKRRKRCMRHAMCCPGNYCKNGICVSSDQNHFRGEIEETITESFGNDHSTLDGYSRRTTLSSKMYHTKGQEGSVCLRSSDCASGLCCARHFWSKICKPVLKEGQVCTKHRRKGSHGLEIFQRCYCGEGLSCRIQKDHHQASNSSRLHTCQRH

Turning to `CCCC[C@@H]1C[C@H]1[C@@H](NC(=O)c1ccc(-c2ccccc2)cc1)c1ccc(-c2ccccc2)cc1`, the composite z-score in test [1] was -0.508; in test [2] it was 0.126; in test [3] it was 0.0604; in test [5], 0.259; in [6], 0.127; in test [7], 1.21. The composite z-score was 1.39 in test [8]; 1.01 in [9]; 1.35 in [10]; 0.511 in test [11]; 0.848 in test [13]; 0.212 in [14]. In addition, the composite z-score is -0.836 in [15]; -0.0459 in test [16]; 1.37 in test [17]; -0.435 in test [18]; 0.285 in test [19]; 0.364 in test [20]. The z-score in [4] is -2.88 (inactive); in test [12], -0.787.

Regarding `NCCCCCCNC(=O)[C@H]1C[C@H]2C(=O)NCC(=O)N2[C@H]1c1cccc(OCCO)c1`, the composite z-score in [1] turned out to be 1.56; in [2], 0.0447; in test [3], 0.161; in test [5] it was 0.641; in test [6], 1.1; in test [7], 0.544. The composite z-score is 0.563 in test [8]; 0.978 in test [9]; -0.0745 in test [10]; 0.298 in [11]; 0.816 in test [13]; -0.0421 in test [14]. For the same molecule, the composite z-score in [15] was -0.369; in test [16], -0.0643; in [17], 0.199; in [18] it was 0.0234; in [19], 0.963; in test [20], 1.37. Moreover, the z-score in [4] is -0.283 (inactive); in test [12], -0.128.

For `CCOC(=O)C[C@H]1[C@H](OC(=O)c2ccc(-c3ccccc3)cc2)[C@@H](NC(=O)c2ccc3ccccc3c2)c2cc(OCCCO)ccc2N1C(=O)Cc1ccc(OC)cc1`, the composite z-score in [1] was -0.517; in test [2], -0.0669; in [3], -0.269; in test [5], -0.383; in test [6] it was 0.247; in [7], -0.245. Moreover, the composite z-score was 0.368 in [8]; -0.416 in test [9]; 0.487 in test [10]; 0.758 in test [11]; 0.0216 in test [13]; 0.868 in test [14]. Further, the composite z-score in [15] was 0.171; in [16] it was -0.001; in test [17] it was 0.151; in test [18], -0.0209; in test [19] it was 0.15; in [20], 0.0773. Moreover, the values for the z-score in [4] and in [12] were -0.334 (inactive) and -0.983, respectively.

Regarding `COCCCNC(=O)[C@@]1(CCC(=O)OC(C)(C)C)N=C(c2ccc(OCCCO)cc2)O[C@H]1c1ccccc1CN=[N+]=[N-]`, the composite z-score in test [1] turned out to be 1.62; in [2], 0.965; in test [3] it was 1.08; in test [5], 1.56; in test [6] it was 1.13; in test [7], 0.123. Besides, the composite z-score in [8] was 0.932; in test [9], 0.119; in [10], 0.471; in [11], 1.49; in [13], -0.139; in test [14] it was 1.39. In addition, the composite z-score in [15] was 0.854; in [16], 0.112; in test [17], 0.0898; in [18], 1.36; in test [19] it was 2.28; in test [20], 2.19. The results for the z-score in [4] and in [12] were -0.228 (inactive) and 0.43, respectively.

Take `COc1ccc(C(=O)Nc2cccc(CN3C(=O)[C@]4(O[C@H](CC(=O)N5CCC[C@H]5CO)[C@@H]([Si](C)(C)c5ccc(OC)cc5)[C@@H]4C)c4ccccc43)c2)cc1`: the composite z-score in [1] was 1.27; in test [2], -0.202; in test [3] it was -0.067; in test [5], 0.703; in test [6] it was 1.12; in [7], 0.317. Moreover, the composite z-score in test [8] was 0.737; in test [9] it was 0.65; in test [10], -0.0762; in test [11] it was 1.23; in [13], 0.419; in test [14], 0.418. The composite z-score in test [15] was 0.252; in [16] it was -0.0285; in test [17], -0.0959; in [18], 0.0733; in test [19] it was 1.06; in [20], 0.954. For the same molecule, the z-score in test [4] is -0.0342 (inactive); in test [12], -2.84.
